Source: PubChem (National Center for Advancing Translational Sciences (NCATS))
HT1080 IDH1KD tx: toxicity to HT-1080 IDH1 knockdown cells (counter line); Potency, µM (series often up to 46.1 µM), usual class: cytotoxic; HT-1080 IDH1 knockdown viability, ATP luminescence, 48 h; 2% of 360,000 active; AID 686971
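CellTiter-Glo luminescence after 48 h compound exposure at 37 degrees C of IDH1-knockdown HT-1080 cells in 5% FBS RPMI. %Activity scaled between DMSO wells and cell-free media wells, with curves fitted and assigned curve classes.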
DT40 TDP1 no CPT: qHTS for Inhibitors of human tyrosyl-DNA phosphodiesterase 1 (TDP1): qHTS in cells in absence of CPT | Potency, µM (doses to about 46.2 µM), hits mostly inhibitors | 15% of 420,000 active | DT40 Tdp1-/- hTDP1 cells, no CPT, ATP luminescence, 48 h; note: nearly all actives have a fitted effect of over 55% in size
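Growth kinetics read by CellTiter-Glo luminescence after ≥48 hr at 37 °C. Cells: DT40 Tdp1-/- stably carrying human TDP1, 400 per well, compound exposure in the absence of CPT (DMSO vehicle).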
IL-1B inflam inh: blocks inflammasome-driven IL-1 beta release. THP-1 LPS/ATP IL-1B secretion, AlphaLISA, 16 h; hits give low values. activity change, % at 57.5 µM. 4.7% of 360,000 active; in the data active = activity change below about -50%; inconclusive = mostly about -30% to -49%
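Secreted IL-1B measured by AlphaLISA bead assay after 16 h compound exposure of THP-1 cells; compounds (final up to 57.5 uM) added 1 h before LPS (250 ng/mL) and ATP (1.25 mM) stimulation; lower signal means less secretion.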
HT1080-NT tox: kills 2HG-producing HT-1080-NT fibrosarcoma cells | AID 686970 | Potency, µM (series often up to 46.1 µM), hits mostly cytotoxic | HT-1080-NT fibrosarcoma viability, CellTiter-Glo ATP luminescence, 48 h | 1.6% of 360,000 active;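 note: NT is the 2HG producing partner of a matched IDH1 knockdown line; nearly all actives have a fitted effect of over 55% in size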
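750 cells/well, RPMI + 5% FBS; 2 h settle, compound pin-transfer, 48 h at 37 degrees C. CellTiter-Glo 10 min RT, luminescence. Normalized to DMSO and media-only wells.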
TDP1 cell CPT: growth inhibition of DT40 Tdp1-/-;hTDP1 cells with camptothecin (screen for TDP1 inhibitors). chicken DT40 Tdp1-/-;hTDP1 cells + 20 nM CPT, ATP luminescence, 48 h. Potency, µM (series often up to 46.2 µM), actives largely listed as inhibitors. 12% of 420,000 active. AID 686979; note: nearly all actives have a fitted effect of over 55% in size
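Cell growth measured by CellTiter-Glo luminescence after a minimum 48 h, 37 C compound exposure with 20 nM CPT in Tdp1-knockout DT40 cells stably expressing hTDP1, seeded 400/well; qHTS titration format.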
A number is an active result; i = inactive; ? = inconclusive; nt = no result given; ! = not active in a repeat; [ ] = another dose, or the depositor's remark. Hits are enriched below; roughly 19% of the tested compounds scored in any of these assays. Unless noted, calls come from the whole dose curve; as a rule, active = well fitted curve in the direction sought with a large enough effect; inconclusive = small, poorly fitted or top-dose-only effect, or another doubt; inactive = no such curve, though single readings can be large; an effect the other way counts as inactive or inconclusive.

SMILES	HT1080 IDH1KD tx	DT40 TDP1 no CPT	IL-1B inflam inh	HT1080-NT tox	TDP1 cell CPT
Cc1onc(-c2ccc(Cl)cc2)c1-c1ccnn1S(=O)(=O)c1cccc(C(F)(F)F)c1	i	23µM	i	i	?
CCOC(=O)Cc1csc(SCC(=O)Nc2cccc(C#N)c2)n1	i	i	i	i	i
C=CCn1c(SCC(=O)N(CCOC)c2c(N)n(CCCC)c(=O)[nH]c2=O)nnc1-c1ccc(Cl)cc1	i	i	i	i	i
CC(C)(C)n1nnnc1C(c1ccc(Cl)cc1)N1CCCc2ccccc21 (stereo not given)	i	15µM	i	i	?
COc1ccc(C(=O)CC(=O)C(=O)Nc2cc(OC)ccc2OC)cc1	i	?	i	i	i
O=S(=O)(Cc1ccc(Cl)cc1)c1ccccc1-c1nnc(-c2ccccc2)o1	i	?	i	i	?
Cc1cccc(N2CCN(C(=O)CCCSc3nc4ccccc4[nH]3)CC2)c1C	?	?	?	?	16µM
O=C(/C=C/c1ccccc1[N+](=O)[O-])Nc1cccc(S(=O)(=O)NC2=NCCCCC2)c1	i	21µM	i	i	?
Cc1cccc(Cn2c(=O)n3nc(-c4ccccc4)nc3c3ccccc32)c1	nt	18.4µM	nt	nt	18.4µM
O=C(Nc1ccccc1Sc1ccccc1)c1cnn2c1NC(=C1CC1)C=C2C(F)F	nt	?	nt	nt	16µM
COc1cc(CNCc2cc3cc(C)ccc3nc2-c2ccc(F)cc2)cc(OC)c1OC	nt	i	nt	nt	i[9.04 µM]
CNC(=O)c1c(C)nn(-c2ccc(F)c(Cl)c2)c1-c1cc(C)on1	i	?	i	i	i
COc1cc(C(=O)C(=O)N2CCN(c3ccccc3)CC2)cc(OC)c1OC	7.3µM	3.7µM	i	?	3.7µM
COc1ccc(S(=O)(=O)N2CCCCC2)cc1NC(=O)c1ccc([N+](=O)[O-])o1	i	21µM	nt	i	15µM
Cc1cc(C)c(S(=O)(=O)N2CCCC(C(=O)NCCC3=CCCCC3)C2)c(C)c1 (stereo not given)	i	21µM	i	i[9.24 µM]	?
COc1ccc(NC(=O)Cn2c(=O)n(Cc3nc(C)no3)c(=O)c3cc4c(cc32)OCO4)cc1	nt	?	nt	nt	i
Cc1nc2nc(NC(=O)C(C)C)[nH]n2c(=O)c1Cc1ccccc1	nt	i	nt	nt	i
OCCC1CN(Cc2ccon2)CCN1Cc1ccccc1 (stereo not given)	i	i	i	i	i
Cc1cccc(Cn2c(CN3CCC(C(=O)NC(C)C)CC3)cc3ccccc32)c1	nt	23µM	nt	nt	?
O=C(Nc1cccc2cccnc12)c1cccc([N+](=O)[O-])c1	i	i	i	i	i
CCOc1ccccc1N(C(=O)c1snc(C(N)=O)c1N)C(C(=O)NCc1ccccc1)c1ccc(O)cc1 (stereo not given)	?	?	-67	i	23µM
CC(C)c1c(C(=O)NCc2cccnc2)cnn1-c1nccc(-c2ccccc2F)n1	nt	?	nt	nt	i[9.04 µM]
CCN1CCN(c2ccc(S(=O)(=O)N3CCCCC3)cc2NC(=O)c2cccc(C)c2)CC1	i	?	?	i	?
C=C1NN(Cc2ccc(OC)cc2)C(=O)N1c1ccccc1	nt	i	nt	nt	i
Cc1ccc(C2(C)NC(=O)N(CC(=O)NNC(=O)c3ccccc3F)C2=O)cc1 (stereo not given)	i	i	i	i	i
SMILES	HT1080 IDH1KD tx	DT40 TDP1 no CPT	IL-1B inflam inh	HT1080-NT tox	TDP1 cell CPT
CN(C)c1nc(N)nc(N(c2ccccc2)c2ccccc2)n1	i	?	i	i	?
COc1ccc(NC(=O)CCc2c(C)nc3nc(CNC(=O)OC(C)(C)C)nn3c2C)cc1OC	nt	i	nt	nt	i
Cc1ccc(Cc2ccc(C(=O)NNC(N)=S)o2)cc1	i	i	i	i	i
CCCN(C(=O)Cn1ncc2c(=O)oc3ccccc3c21)c1cccc(C)c1	i	20.6µM	i	i	23.1µM!
CC1CN(Cc2cc(=O)[nH]c(C3CC3)n2)CC(C)O1 (stereo not given)	i	i	i	i	?
Cc1cc(NC(=O)C2CCC2)n(-c2ccccn2)n1	i	?	i	i	?
Cc1cc(C)n2ncc(/C(N)=N/OC(=O)Nc3ccccc3)c2n1	i	i	i	i	i
